Our source for the growth values is PubChem BioAssay (NCI).

The structures appear in SMILES notation. About 83,000 compounds went through this panel and 20% of them were active in at least one assay; those are over-represented in the sample as a whole.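 Percent growth is the endpoint: 0 to 100 indicates growth inhibition (40 means 60% inhibition), 0 means no net growth, and negative values indicate cell death.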 Values without a mark were called inactive. Calls of active or inactive are those of the source. Rule for the calls: active = growth percent below 10; inactive = the rest.

The assay deals with SNB-75 CNS. The assay is described as follows: NCI-60 one-dose screen, 48 h (100 = growth as untreated, 0 = no growth, -100 = all killed). Particulars: 10 µM unless noted.
Consider `C=CC[N+]1(CC)CCN=C1CCCCCCCCCCCCCCCCC` (stereo unspecified), for which the growth is -92.1% (active).
Consider `CCN(CC)CCCNc1cc(OC)cc2nc3cc(Cl)ccc3nc12`, for which the growth was -2.74% (active).
The result for `CCCCCCCCCCNC(=O)CCl` reads 45.5%; that for `CCOC(=S)SCc1ccc(Cl)cc1`, 76.5%; that for `O=C(O)c1ccc2c(c1Sc1ccccc1)C(=O)c1ccccc1C2=O`, 78.1%.
Consider `CCN(CC)CC(C)Nc1ccc([N+](=O)[O-])c2sc3ccccc3c(=O)c12` (stereo unspecified), for which the growth is 36.3%.
To `Cc1cc2c(cc1C)NC1=C(N2)OC(c2c3ccccc3cc3ccccc23)C1=O` (stereo unspecified) belongs 49.4%; to `O=C(Nc1ccc(CN2CCOCC2)cc1)c1[nH]ncc1Nc1ncnc2sccc12`, -24.7% (active); to `CCOC(=O)C(C#N)C1CCCCC1` (stereo unspecified), 97.9%.
Consider `Nc1cccc(NC(=O)C(=O)Nc2cccc(N)c2)c1`, for which the growth is 94%.
To `CN(CC(=O)N(Cc1ccc(C2CCCCC2)cc1)c1ccc(C(=O)NO)cc1)S(=O)(=O)c1c(F)c(F)c(F)c(F)c1F` belongs 84.5%.
In the case of `CCN(CC)c1ccc(/C=C/C2=[N+](C)c3ccccc3C2(C)C)cc1`, the growth was 26.4%.
`CN(C)c1ccc(/C=C(\C#N)c2nc3ccccc3s2)cc1`: the growth is 89.4%.
Consider `CCN(CC)CC(O)CNc1c2ccc([N+](=O)[O-])cc2nc2cc(OC)c(OC)cc12` (stereo unspecified), for which the growth is -94.6% (active).
On to `COc1nc2c(cc1S(=O)(=O)c1ccccc1)CCc1c-2cnn1-c1ccc(Cl)cc1`, for which the growth was 92.3%.
Turning to `Cc1cc(-c2nc3ccccc3s2)ccc1NC(=O)COc1ccc(Cl)cc1`, the growth was 84.4%.
